Screening results: PubChem BioAssay, National Center for Advancing Translational Sciences (NCATS)
The sample as a whole holds a higher share of hits than the screen did.
Cycloheximide cs = Cycloheximide Counterscreen for Small Molecule Inhibitors of Shiga Toxin; cell reporter, cycloheximide protein synthesis inhibition counterscreen; 300,000 compounds, 12% hits; AID 2314, 2010; max response, %; in the data active means max response mostly above about 13%, no sharp cut-off; inactive means mostly below about 14%; further: read at 38.3 µM for the half of the compounds with a filed dose
Lassa entry inh = qHTS for Inhibitors of binding or entry into cells for Lassa Virus; Lassa virus pseudotype entry inhibition, cell reporter; Potency, µM (top dose mostly 37.9 µM), hits mostly inhibitors; 300,000 compounds, 1.2% hits; calls by dose curve; tested in HEK293 cells; further: nearly all actives have a fitted effect of over 50% in size
VACV mCherry inh = qHTS for Stage-Specific Inhibitors of Vaccinia Orthopoxvirus: mCherry Reporter Primary qHTS; 310,000 compounds, 0.63% hits; Vaccinia virus mCherry reporter infection, fluorescence; Potency, µM (doses to about 36.5 µM), actives largely listed as inhibitors; calls by dose curve; tested in A549 cells; further: nearly all actives have a fitted effect of over 35% in size
Shiga inhibitor = A qHTS for Small Molecule Inhibitors of Shiga Toxin; inhibition, % at 38.7 µM; Vero cells, Shiga toxin protein synthesis inhibition reporter; 290,000 compounds, 9.2% hits; in the data active means inhibition mostly above about 28%, no sharp cut-off; inactive means mostly below about 43%
MARV entry inh = qHTS for inhibitors of binding or entry into cells for Marburg Virus | Marburg virus pseudotyped entry inhibition, cell reporter | Potency, µM (series often up to 37.8 µM), usual class: inhibitors | 300,000 compounds, 1.8% hits; calls by dose curve; tested in HEK293 cells
VACV Venus inh = qHTS for Stage-Specific Inhibitors of Vaccinia Orthopoxvirus: Venus Reporter Primary qHTS; Potency, µM (series often up to 36.5 µM), hits mostly inhibitors; 330,000 compounds, 0.46% hits; Vaccinia virus Venus reporter expression, fluorescence; calls by dose curve; tested in A549 cells; further: nearly all actives have a fitted effect of over 30% in size
Large screens that a line does not name were inactive.

C=CCc1cc(Cl)ccc1OCCOCCNC(C)(C)C	none (no result: Lassa entry inh, MARV entry inh)
CCOC(=O)C1CCCN(C(=O)c2cc3c(=O)n(C)c4ccccc4c3s2)C1 (centres undefined)	none (no result: Cycloheximide cs, Shiga inhibitor)
Nc1nonc1-n1nnc(C(=O)N/N=C/c2ccc(OCc3ccccc3F)cc2)c1CNc1ccccc1	Cycloheximide cs 17 (no result: Lassa entry inh, VACV mCherry inh, MARV entry inh, VACV Venus inh)
COc1ccc(CCNc2ncnc3c2nnn3C)cc1	Lassa entry inh inconclusive (no result: Cycloheximide cs, Shiga inhibitor, MARV entry inh)
COc1cc(OC)cc(C(=O)NCC2Cc3cccc(-c4nc(C)cnc4C)c3O2)c1 (centres undefined)	none (no result: Cycloheximide cs, Lassa entry inh, Shiga inhibitor, MARV entry inh)
CC(=O)Nc1cc(C(=O)NCc2ccccc2)ccc1Sc1ccc(C)cc1	none (no result: Cycloheximide cs, Shiga inhibitor, MARV entry inh)
COc1cccc(C(=O)NCCSCc2ccccc2Cl)c1	Cycloheximide cs 13 (no result: Lassa entry inh, VACV mCherry inh, MARV entry inh, VACV Venus inh)
C1CCC(C(CC2CCCCN2)C2CCCCC2)CC1 (centres undefined)	Lassa entry inh 18µM, VACV mCherry inh 11µM, MARV entry inh inconclusive, VACV Venus inh 13µM
Cc1cc(Cl)ccc1OCC(=O)N/N=C1\CCCc2ccccc21	none (no result: VACV mCherry inh, VACV Venus inh)
O=C(/C=C/c1ccc(Cl)cc1)N(Cc1ccccc1)c1ccccn1	Cycloheximide cs 21, Lassa entry inh inconclusive, Shiga inhibitor 107
Cc1ccc(NC(=O)c2ccc(S(=O)(=O)C(F)F)cc2)c(C)c1	Cycloheximide cs 28, Shiga inhibitor active
Cc1ccc(SCC(=O)Nc2cc([N+](=O)[O-])ccc2O)cc1	Cycloheximide cs 28, Lassa entry inh inconclusive, Shiga inhibitor 55, MARV entry inh inconclusive
Oc1ccc(-c2n[nH]c(=S)n2-c2ccc3c(c2)OCCO3)c(O)c1	Cycloheximide cs 17, Lassa entry inh inconclusive, VACV mCherry inh inconclusive, Shiga inhibitor 35, MARV entry inh inconclusive
COc1ccc(Nc2oc(COc3ccc(C)cc3)nc2C#N)cc1	Shiga inhibitor 41 (no result: VACV mCherry inh, VACV Venus inh)
O=C(N1CCN(c2ncccn2)CC1)C12CC3CC(CC(C3)C1)C2	none (no result: Cycloheximide cs, Shiga inhibitor)
O=C(Cc1cnn(-c2ccccc2)c1)c1ccc(O)c(O)c1O	Cycloheximide cs 17, Lassa entry inh inconclusive
CC(=O)OC(C)(C)/C=C/C(=O)C(C)(O)C1C(O)CC2(C)C3CC=C4C(CC(O)C(=O)C4(C)C)C3(C)C(=O)CC12C (centres undefined)	Lassa entry inh 0.13µM, VACV mCherry inh inconclusive, MARV entry inh inconclusive, VACV Venus inh 40µM (no result: Cycloheximide cs, Shiga inhibitor)
N#C/C(=N\Nc1cccc(F)c1)C(=O)C1CC1	none (no result: Lassa entry inh, VACV mCherry inh, MARV entry inh, VACV Venus inh)
COc1ccc(CN2CCN(C(=O)Cc3ccccc3)CC2)c(OC)c1	none
COc1ccccc1C(=O)Oc1ccccc1C(=O)Nc1ccccc1	Cycloheximide cs 22.8, Shiga inhibitor 51.9 (no result: Lassa entry inh, MARV entry inh)
Cc1ccc(C(=O)COC(=O)Cc2ccccc2)cc1	Cycloheximide cs 46, Shiga inhibitor 77, MARV entry inh inconclusive
COc1ccccc1/C=N/NC(=O)c1ccc2c(c1)OCO2	Cycloheximide cs 24, Shiga inhibitor 81
Cc1ccc(CNC(=O)COC(=O)Cc2ccc(-c3ccccc3)cc2)cc1	none
O=c1[nH]c2ccc(NCc3ccc(-c4ccc(F)cc4)o3)cc2[nH]1	none (no result: Cycloheximide cs, Shiga inhibitor)
CC(=O)c1ccc(S(=O)(=O)N2CCn3cccc3C2c2ccccc2F)cc1 (centres undefined)	none (no result: Cycloheximide cs, Shiga inhibitor, MARV entry inh)
CCc1ccc(S(=O)(=O)c2c[nH]c3cc(OC)c(OC)cc3c2=O)cc1	none (no result: Cycloheximide cs, Shiga inhibitor)
CN1/C(=C/C(=O)c2cccs2)Sc2ccccc21	Cycloheximide cs 43.5 (no result: Lassa entry inh, VACV mCherry inh, VACV Venus inh)
O=S(=O)(Nc1cccc2cccnc12)c1cccs1	Cycloheximide cs 20 (no result: Lassa entry inh, VACV mCherry inh, MARV entry inh, VACV Venus inh)
Nc1cc(C(F)(F)F)ccc1Nc1ccccc1	Cycloheximide cs 28, Shiga inhibitor 77 (no result: Lassa entry inh, VACV mCherry inh, MARV entry inh, VACV Venus inh)
COc1ccc(-c2csc(C(O)c3ccc(OC)cc3)n2)cc1 (centres undefined)	none (no result: Cycloheximide cs, Lassa entry inh, Shiga inhibitor, MARV entry inh)
CC(C)CON=C1C[C@@H](O)[C@@H](O)[C@@H]2[C@H]3C(=O)N(Cc4ccccc4)C(=O)[C@@H]3CC[C@@H]12	none (no result: Cycloheximide cs, Lassa entry inh, VACV mCherry inh, Shiga inhibitor, VACV Venus inh)
COc1ccc(CC(=O)c2ccc(O)cc2O)cc1	Cycloheximide cs 49, Shiga inhibitor 59 (no result: Lassa entry inh, MARV entry inh)
CC(=O)c1cn(CC(=O)NCc2ccco2)c2ccccc12	Shiga inhibitor 130
O=C(Nc1nnc(-c2ccco2)o1)c1ccc2ccccc2c1	Lassa entry inh inconclusive, MARV entry inh 14µM
C/C(=N/Oc1nc(C)cc(C)n1)c1ccccc1	Cycloheximide cs 19
